# Results taken from PubChem BioAssay.
# Assay: MRP1 drug-resistance reversers in H69AR cells – cell-based, doxorubicin co-treatment, pilot screen (AID 601)
# Conditions: H69AR cells, CellTiter-Glo, 72 h; compound alone cytotoxicity; at 10 µM
row,SMILES,viability [%]
1,CCOC(=O)C1CCCN(C(=O)c2cccs2)C1 (stereo not given),98.3
2,O=C(CSc1nnc(-c2ccccc2)o1)N1CCN(c2ccccc2)CC1,98.3
3,CCOC(=O)N1CCN(C(=O)Nc2ccc3oc(C)nc3c2)CC1,93.2
4,O=C(CSc1nc2ccccc2o1)N1CCN(c2ccc(Cl)cc2)CC1,87.4
5,CCCC(=O)N1CCN(c2ccc(NC(=O)c3ccc(Br)o3)cc2)CC1,104
6,COC(=O)c1[nH]c(C)c(/C(O)=C2\C(=O)C(=O)N(CCCN3CCOCC3)C2c2ccccn2)c1C (stereo not given),104
7,CCn1c(CSc2nc(C)cc(C)n2)nnc1SCC(=O)Nc1ccccc1,89.5
8,CN(C)c1oc(-c2ccccc2Cl)nc1C#N,94.9
9,Cc1ccccc1C(=O)N1CCC(C(=O)Nc2ccc(S(=O)(=O)N3CCCC3)cc2)CC1,78.8
10,Cc1ccc(-c2[nH]nc3c2C(c2ccoc2)C(C#N)=C(N)O3)cc1C (stereo not given),86.7
11,CCOC(=O)CN(C)Cc1c[nH]c2ccccc12,87.1
12,Cc1cccc(-n2ncc3c(NCc4ccccn4)ncnc32)c1,89.6
13,CCCCOc1ccc(C(=O)Nc2ccc(N3CCN(C(=O)C(C)C)CC3)cc2)cc1,75
14,COc1ccc(N(CC(=O)Nc2ccc(F)c(Cl)c2)S(=O)(=O)c2c(C)noc2C)cc1,81.5
15,O=C(c1ccc(-c2ccccc2)cc1)N1CCC(C(=O)N2CCCC2)CC1,104
16,COc1ccccc1NC1=NC2(CCCC2)N=C(N)N1,99.7
17,c1ccc(OCc2nc3ccccc3[nH]2)cc1,92.2
18,CS(=O)(=O)N(CC(=O)NC1CC1)c1cccc(F)c1,90
19,O=C(NCc1ccco1)C1Cc2ccccc2CN1S(=O)(=O)c1ccccc1F (stereo not given),25.3
20,Oc1cccc2ccc(Nc3ccccn3)nc12,1.99

row,SMILES,viability [%]
1,Cc1ccccc1NS(=O)(=O)c1ccc(NC(=O)c2ccco2)cc1,89.2
2,CC(=O)c1c(C)[nH]c(C(=O)NC2=NCCS2)c1C,99.8
3,Nc1nc(SCc2ccc(Cl)cc2Cl)n[nH]1,92.5
4,O=C(Nc1ccccc1C(=O)N1CCOCC1)c1ccncc1,101
5,O=C1c2cccnc2C(=O)N1c1cccc(-c2nc3ccccc3o2)c1,92.9
6,CCOc1ccc(N(C)S(=O)(=O)c2ccc3[nH]cc(C(=O)NCC4CCCO4)c(=O)c3c2)cc1 (stereo not given),87.9
7,Cc1cc(=O)oc2c(CN3CCN(C)CC3)c(O)c(Cl)cc12,90.7
8,Cn1c(=O)c2ccccc2n(Cc2ccccc2F)c1=O,85.2
9,COc1ccc(OC)c(-c2nc3c(C)n[nH]c(=O)c3[nH]2)c1,69.5
10,COc1ccc(CN(C(=O)CSc2nnc(-c3ccccc3F)o2)c2ccc(F)cc2)cc1,101
11,COc1ccccc1C(=O)Nc1c2c(nn1-c1cccc(C)c1C)CS(=O)(=O)C2,95.2
12,Cc1cccc(NC(=O)CCn2ccnc2C)c1,92.3
13,O=c1oc(-c2ccco2)nc2ccccc12,91
14,COCC(=O)N(Cc1ccccc1)c1ccccn1,90.1
15,Nc1cc(C(=O)O)ccc1Nc1ccccc1,111
16,O=C1c2ccccc2C(=O)N1CCC(=O)N1CCc2ccccc21,87.3
17,Cc1cc(C)n(Cc2nc3ccccc3n2C)n1,99
18,CC(C)c1ccc(NC(=O)C2CC(=O)N(C(C)C)C2)cc1 (stereo not given),90.8
19,CSc1nsc(SCC(=O)N2CCc3ccccc32)n1,96.8
20,CC(Sc1nnc(-c2cc3ccccc3o2)n1-c1ccccc1)C(=O)O (stereo not given),95.1
